Compound activity from PubChem.
Pf growth 48h = P. falciparum growth inhibition at 48 hours (one generation). Potency, µM (top dose mostly 28.7 µM), actives largely listed as inhibitors. P. falciparum luciferase growth in erythrocytes, 48 h. AID 504832. 310,000 tested, 5.9% active
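In quantitative HTS format, infected erythrocytes bearing luciferase-reporter parasites were treated for a single generation at 37 C. Luminescence after adding detection reagent served as the growth measure.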
AmpC inh no detg = inhibitors of E. coli AmpC beta-lactamase without detergent | P00811 | AID 485341 | AmpC nitrocefin hydrolysis, absorbance 480 nm, 0.0001% Triton | Potency, µM (highest dose often 57.1 µM), hits mostly inhibitors | 330,000 tested, 0.52% active; further: nearly all actives have a fitted effect of over 20% in size
Target sequence (P00811 whole entry, looked up): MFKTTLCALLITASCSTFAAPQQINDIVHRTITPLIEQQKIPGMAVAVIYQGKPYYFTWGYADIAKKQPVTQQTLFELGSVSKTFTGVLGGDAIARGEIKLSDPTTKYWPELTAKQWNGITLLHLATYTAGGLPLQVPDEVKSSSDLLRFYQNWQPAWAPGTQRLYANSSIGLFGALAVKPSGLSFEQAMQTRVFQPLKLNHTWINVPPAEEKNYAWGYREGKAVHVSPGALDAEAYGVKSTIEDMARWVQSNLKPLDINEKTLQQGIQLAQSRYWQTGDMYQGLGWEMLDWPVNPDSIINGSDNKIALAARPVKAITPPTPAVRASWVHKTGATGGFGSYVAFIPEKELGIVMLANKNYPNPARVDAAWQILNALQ
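AmpC (5.3 nM in the dispensed reagent) in 20 mM phosphate pH 7.0 with 0.01% (detergent screen) or 0.0001% Triton X-100 was preincubated with compounds for 15 min at room temperature. Nitrocefin was then added from an 800 uM solution, and hydrolysis was followed at 480 nm.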
AmpC inh detg = blocks E. coli AmpC beta-lactamase in detergent assay; AmpC hydrolysis of nitrocefin, absorbance 480 nm, 0.01% Triton; Potency, µM (top dose mostly 114 µM), usual class: inhibitors; 370,000 tested, 0.041% active; further: nearly all actives have a fitted effect of over 25% in size
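AmpC (5.3 nM in the dispensed reagent) in 20 mM phosphate pH 7.0 with 0.01% (detergent screen) or 0.0001% Triton X-100 was preincubated with compounds for 15 min at room temperature. Nitrocefin was then added from an 800 uM solution, and hydrolysis was followed at 480 nm.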
HCV inhibitor = inhibitors of hepatitis C virus infection. Huh7.5.1 HCVcc-Cre infection, luciferase reporter, 44 h. Potency, µM (top dose mostly 41.8 µM), hits mostly inhibitors. 340,000 tested, 3.4% active. AID 651820
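1,000 cells/well; 4 h culture; + compound; + HCVcc-Cre (~0.5 moi); 44 h; luciferase substrate, RT 15 min; read 15 sec.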
Pf growth 96h = P. falciparum growth inhibition at 96 hour, primary screen for plastid delayed-death inhibitors. P. falciparum luciferase reporter growth, 96 h. Potency, µM (top dose mostly 28.7 µM), most hits filed as inhibitors. 320,000 tested, 6.9% active. AID 504834
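Delayed-death screen, second-generation endpoint: infected erythrocytes, 2% hematocrit, 0.05% parasitemia final; 96 hours at 37 C, 5% CO2; luciferase detection reagent; luminescence decrease equals reduced growth.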
AMA1-RON2 inh = inhibitors of Plasmodium falciparum AMA1-RON2 interaction | AlphaScreen AMA1-biotinylated RON2 peptide binding | Potency, µM (highest dose often 58.2 µM), usual class: inhibitors | 360,000 tested, 0.2% active; further: nearly all actives have a fitted effect of over 45% in size
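AMA1 (3D7) with his tag at 25 nM final met compounds first, then biotinylated RON2 peptide at 25 nM; detection used donor plus acceptor beads, 10 µg/mL apiece, read by AlphaScreen after 30 min at room temperature.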
A number is an active result; n = inactive; u = inconclusive; x = no result given; [ ] = another dose, or the depositor's remark. Most compounds without a hit are left out; they make up all but 11% or so of the library. The call rests on the fitted dose curve; in most records, active means well fitted curve in the direction sought with a large enough effect; inconclusive means small, poorly fitted or top-dose-only effect, or another doubt; inactive means no such curve, though single readings can be large; an effect the other way counts as inactive or inconclusive.

SMILES	Pf growth 48h	AmpC inh no detg	AmpC inh detg	HCV inhibitor	Pf growth 96h	AMA1-RON2 inh
COc1ccc(OC)c(CCNC(=O)c2ccc(CS(=O)Cc3ccc(Cl)cc3)o2)c1 (configuration not stated)	n	n	n	10µM	u	n
CN(C)c1nc(NCc2ccccc2)nc(N/N=C/c2ccc(Br)cc2)n1	13.1µM	n	n	n	u	n
Oc1c(Br)cc(Br)c2cccnc12	u	x	x	u	9.53µM	n
Cc1cc(C)cc(NC(=O)NCCn2nnc3cc(S(=O)(=O)N(C)C)ccc32)c1	x	x	n	x	x	x
Cc1nc2ccccc2n1/N=C/c1ccc([N+](=O)[O-])o1	x	x	x	10µM	x	n
COc1ccc(NC(=O)c2c(-c3ccc(C)cc3)nnc3ccccc23)cc1Cl	x	x	n	x	x	x
CCC(=O)N1CCc2cc(S(=O)(=O)NCCC(=O)Nc3cc(C)ccc3OC)ccc21	x	x	n	x	x	x
CCC(C)[C@H](NC(=O)[C@H](Cc1ccccc1)n1c(=O)[nH]c2ccccc2c1=O)C(=O)NCC1CCC(C(=O)O)CC1 (some centres not stated)	n	n	u	n	13.1µM	n
COc1ccc(CCNC(=O)Cn2nc(-c3ccc(Cl)cc3)ccc2=O)cc1OC	x	x	n	x	x	x
CCOc1cc2[nH]c(=O)n(CCC(=O)N3CCN(c4ccccc4)CC3)c(=O)c2cc1OCC	x	x	n	x	x	x
O=C(Nc1ccc(C(F)(F)F)cc1)c1cccn(Cc2ccc3c(c2)OC(F)(F)O3)c1=O	n	n	n	10µM	n	n
COCCn1c(SCC(=O)Nc2ccc(S(=O)(=O)N3CCOCC3)cc2)nc2ccccc21	10.4µM	n	n	n	n	n
O=C1C2CC=C(Cl)CC2C(=O)N1CCCCCCN1C(=O)C2CC=C(Cl)CC2C1=O (configuration not stated)	x	n	u	n	12µM	n
CCc1ccccc1NC(=O)CCN1C(=O)C2CC=CCC2C1=O (configuration not stated)	n	n	n	n	12µM	n
Cc1ccc(-n2nc(C)c3c(C)c(CCC(=O)NCC4CCCO4)c(=O)n(C)c32)cc1 (configuration not stated)	u	n	n	n	u	n
CCOC(=O)c1ccc(OC(=O)CCCCCN=C(N)N)cc1	u	x	x	n	4.5µM	n
COC(=O)c1ccc(COc2ccccc2/C=N/NS(=O)(=O)c2ccccc2)cc1	n	n	n	10µM	n	n
Cc1ccc2c3c1C1(C(=O)N3C(C)(C)CC2C)C(C#N)=C(N)Oc2cc(O)ccc21 (configuration not stated)	n	n	n	u	n	n
CC(C)c1ccc(C2=NC(c3ccncc3)=Nc3ccc(F)cc3N2)cc1	x	x	n	x	x	x
CC(C)NC(=O)c1cc2ccccc2o1	n	n	n	n	n	n
Cc1ccc(OCC(=O)N/N=C\c2c(C)n(C)c3ccccc23)c([N+](=O)[O-])c1	u	n	n	16µM	u	n
O=C(Nc1ccc(N2CCOCC2)cc1)c1cc2c(s1)CCCC2	n[1.15 µM]	n	n	4µM	n	n
CCOc1ccc(S(=O)(=O)N2CCC(C(=O)Nc3ccccc3N3CCCC3)CC2)cc1	x	x	x	x	x	n
COc1cccc(C2=CC(c3ccc(OC)c(OC)c3OC)n3ncnc3N2)c1 (configuration not stated)	x	x	n	x	x	x
CCOC(=O)N1CCN(S(=O)(=O)c2ccc(C(=O)NNc3nc4c(C)cccc4s3)cc2)CC1	u	n	u	u	u	n
SMILES	Pf growth 48h	AmpC inh no detg	AmpC inh detg	HCV inhibitor	Pf growth 96h	AMA1-RON2 inh
Cc1nn(-c2ccc(Cl)cc2)c(=O)c2ccccc12	n	n	n	n	n	n
CCC1CCCCN1C(=O)c1sc(-n2nc(C)c(Cc3ccccc3)c2C)nc1C (configuration not stated)	x	x	n	x	x	x
c1ccc(CC(Nc2ccccn2)c2ccccc2)cc1 (configuration not stated)	u	n	n	n	14.7µM	n
COc1ccc(C(=O)c2c(NC(C)=O)sc3c2CCN(C(=O)OC(C)(C)C)C3)cc1	8.3µM	n	n	n	9.3µM	n
O=C(c1cccc(S(=O)(=O)N2CCCCC2)c1)N1CCc2ccccc21	n	n	n	u	1.17µM	n
C=CCCN(Cc1ccccc1)S(=O)(=O)c1cc(Br)ccc1Br	13µM	n	n	n	n	n
Cc1ccc(OCC(=O)N/N=C\c2ccc(C)o2)c([N+](=O)[O-])c1	n	n	u	n	5.9µM	n
